Our source for the growth values is PubChem BioAssay (NCI).

Compounds without any hit were thinned out: in the full panel of roughly 83,000, 20% have a hit.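 Growth was measured after 48 h exposure to one concentration of compound in 96-well plates. Values under 10 count as active.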 Values without a mark were called inactive. Activity calls are given as the source filed them.

Among the test systems are DU-145 prostate; K-562 leukemia; MALME-3M melanoma; MDA-MB-231 breast; RXF 393 renal; SF-268 CNS; SF-295 CNS; SF-539 CNS; UACC-257 melanoma; M14 melanoma; HCT-15 colon; HT29 colon; SNB-75 CNS; SNB-19 CNS; U251 CNS; PC-3 prostate; SK-MEL-5 melanoma; UACC-62 melanoma; LOX IMVI melanoma; SK-MEL-28 melanoma.
Holding throughout (experiment): NCI-60 one-dose screen, 48 h (100 = growth as untreated, 0 = no growth, -100 = all killed)
What all share (conditions): 10 µM unless noted

For the molecule `CNc1cc(C(=O)O)nc(NC)n1`, the growth in the assay on DU-145 prostate is 103%; in the assay on K-562 leukemia, 101%; with MALME-3M melanoma it was 95.6%; in the assay on MDA-MB-231 breast, 93.1%; with RXF 393 renal, 96%; with SF-268 CNS, 100%. The growth is 100% in the assay on SF-295 CNS; 94.6% in the assay with SF-539 CNS; 94.4% in the assay with UACC-257 melanoma; 92.7% with M14 melanoma; 96.4% in the assay on HCT-15 colon; 104% in the assay with HT29 colon. Also, the growth with SNB-75 CNS is 90.9%; in the assay with SNB-19 CNS, 92.5%; in the assay with U251 CNS it was 99.8%; with PC-3 prostate, 94.9%; in the assay with SK-MEL-5 melanoma, 96.7%; with UACC-62 melanoma, 97.8%. In addition, the growth was 99.8% in the assay on LOX IMVI melanoma and 92.7% in the assay with SK-MEL-28 melanoma.

With `CCOC(CNC(=O)c1cccc([N+](=O)[O-])c1)OCC`, the growth in the assay on DU-145 prostate is 100%; in the assay with K-562 leukemia, 94%; with MALME-3M melanoma, 96.8%; with MDA-MB-231 breast, 92.9%; with RXF 393 renal, 65.7%; in the assay with SF-268 CNS, 93.6%. Further, the growth with SF-295 CNS was 91.2%; in the assay on SF-539 CNS it was 96.9%; in the assay with UACC-257 melanoma, 83.2%; with M14 melanoma, 98.7%; with HCT-15 colon, 99.7%; in the assay on HT29 colon, 111%. For the same molecule, the growth with SNB-75 CNS is 82.6%; in the assay on SNB-19 CNS it was 103%; in the assay on U251 CNS it was 97.6%; in the assay with PC-3 prostate, 102%; in the assay with SK-MEL-5 melanoma, 89.2%; in the assay with UACC-62 melanoma, 88%. Besides, the growth is 89.1% in the assay on LOX IMVI melanoma and 106% with SK-MEL-28 melanoma.

As to `C=C(C)[C@@H]1CC[C@]2(C)[C@H](CC=C3[C@@H]4[C@@H](C)[C@H](C)CC[C@]4(C(N)=O)CC[C@]32C)[C@@]1(C)CCC#N`, the growth in the assay on DU-145 prostate is -0.419% [100 µM] (active); in the assay on K-562 leukemia, 7.42% [100 µM] (active); in the assay with MALME-3M melanoma, -65.5% [100 µM] (active); in the assay with MDA-MB-231 breast, -55.4% [100 µM] (active); with RXF 393 renal, -72.2% [100 µM] (active); in the assay on SF-268 CNS it was 15.2% [100 µM]. The growth was 5.51% [100 µM] (active) with SF-295 CNS; -63.1% [100 µM] (active) in the assay on SF-539 CNS; -11.4% [100 µM] (active) in the assay with UACC-257 melanoma; -3.77% [100 µM] (active) in the assay with M14 melanoma; 9.25% [100 µM] (active) with HCT-15 colon; -32.6% [100 µM] (active) in the assay on HT29 colon. In addition, the growth is -5.4% [100 µM] (active) with SNB-75 CNS; 16.2% [100 µM] with SNB-19 CNS; -59.3% [100 µM] (active) in the assay with U251 CNS; 12.2% [100 µM] with PC-3 prostate; -87.9% [100 µM] (active) in the assay with SK-MEL-5 melanoma; -63.9% [100 µM] (active) with UACC-62 melanoma. For the same molecule, the figures for the growth with LOX IMVI melanoma and in the assay on SK-MEL-28 melanoma were -92.9% [100 µM] (active) and -67.8% [100 µM] (active), respectively.

Regarding `O=C(NCCCCCCCNC(=O)OCc1ccc2c(Cl)cc(Cl)c(O)c2n1)OCc1ccc2c(Cl)cc(Cl)c(O)c2n1`, the growth with DU-145 prostate is -87.3% (active); in the assay with K-562 leukemia, 2.04% (active); in the assay with MALME-3M melanoma, -87.4% (active); in the assay on MDA-MB-231 breast it was -72% (active); in the assay with RXF 393 renal it was -90.1% (active); in the assay on SF-268 CNS, -58.8% (active). Further, the growth is 1.17% (active) in the assay on SF-295 CNS; -96.6% (active) in the assay with SF-539 CNS; -41.6% (active) with UACC-257 melanoma; -76.4% (active) in the assay with M14 melanoma; -24.6% (active) in the assay on HCT-15 colon; -67% (active) in the assay with HT29 colon. In addition, the growth is -92.4% (active) in the assay on SNB-75 CNS; 0.446% (active) with SNB-19 CNS; -90.8% (active) in the assay on U251 CNS; -54.5% (active) in the assay with PC-3 prostate; -96.1% (active) with SK-MEL-5 melanoma; -79.3% (active) in the assay on UACC-62 melanoma. Also, the growth in the assay with LOX IMVI melanoma is -88.5% (active); in the assay with SK-MEL-28 melanoma, -83.1% (active).

As to `CCCOc1ccc(-c2nc(-c3ccc(N)cc3)cs2)cc1`, the growth was 133% with DU-145 prostate; 85.3% in the assay with K-562 leukemia; 116% with MALME-3M melanoma; 99% with MDA-MB-231 breast; 99.5% in the assay with RXF 393 renal; 133% with SF-268 CNS. Moreover, the growth in the assay with SF-295 CNS is 89.3%; with SF-539 CNS, 103%; with UACC-257 melanoma, 111%; in the assay on M14 melanoma it was 111%; in the assay on HCT-15 colon, 89.9%; with HT29 colon, 96.7%. The growth with SNB-75 CNS is 98%; in the assay with SNB-19 CNS it was 96.6%; in the assay with U251 CNS, 107%; in the assay with PC-3 prostate, 94.6%; in the assay on SK-MEL-5 melanoma it was 100%; in the assay with UACC-62 melanoma it was 97%. The figures for the growth with LOX IMVI melanoma and in the assay on SK-MEL-28 melanoma were 110% and 132%, respectively.

Regarding `CCN(CC)CC(C)Nc1ccc(C)c2sc3ccccc3c(=O)c12` (stereo not given), the growth is 82% with DU-145 prostate; 44.2% in the assay with K-562 leukemia; 65.2% in the assay with MALME-3M melanoma; 28.7% in the assay with MDA-MB-231 breast; 39.5% with RXF 393 renal; 58.9% with SF-268 CNS. Also, the growth in the assay on SF-295 CNS was 76.2%; in the assay with SF-539 CNS, 44.2%; with UACC-257 melanoma it was 0.527% (active); in the assay with M14 melanoma, 3.81% (active); in the assay on HCT-15 colon it was 32.5%; in the assay with HT29 colon, 26.8%. Further, the growth with SNB-75 CNS is 40.3%; with SNB-19 CNS, 53.8%; in the assay with U251 CNS, 37.4%; with PC-3 prostate it was 47.6%; in the assay with SK-MEL-5 melanoma, -68.1% (active); with UACC-62 melanoma, 3.87% (active). Besides, the results for the growth in the assay on LOX IMVI melanoma and in the assay on SK-MEL-28 melanoma were 23.3% and 38.9%, respectively.

As for `COc1cc(C)cc2oc3oc(=N)c(C(=O)c4ccccc4)cc3c(=O)c12`, the growth with DU-145 prostate was 111%; in the assay with K-562 leukemia it was 97.5%; in the assay on MALME-3M melanoma, 91.8%; in the assay with MDA-MB-231 breast, 98.2%; with RXF 393 renal, 108%; in the assay on SF-268 CNS, 94.4%. The growth is 106% in the assay on SF-295 CNS; 96.4% with SF-539 CNS; 111% with UACC-257 melanoma; 99.7% with M14 melanoma; 103% in the assay with HCT-15 colon; 108% with HT29 colon. For the same molecule, the growth in the assay with SNB-75 CNS is 86.2%; in the assay with SNB-19 CNS, 99.4%; in the assay with U251 CNS, 107%; in the assay with PC-3 prostate, 103%; in the assay on SK-MEL-5 melanoma, 96.8%; with UACC-62 melanoma, 93.5%. In addition, the growth in the assay with LOX IMVI melanoma was 95.6%; in the assay with SK-MEL-28 melanoma, 98%.
